Screening results deposited in PubChem BioAssay by Broad Institute.
C diff growth: inhibitors of Clostridium difficile growth. Clostridium difficile clinical isolate growth, OD600, 24 h; hits give low values. growth activity, negative = inhibition, % at 16 µg/mL (by protocol). 86,000 tested, 0.25% active;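 active = mean growth activity at or below -80% and every replicate also at or below -80%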;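 also: 0% = DMSO wells and -100% = levofloxacin 16 µg/mL wells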
T cruzi growth-1: inhibitors of T. cruzi proliferation. inhibition, % at 8.34 µM. 77,000 tested, 5.9% active. T. cruzi beta-gal in NIH3T3, GalScreen luminescence, 90 h;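 active = mean inhibition above about 93%, with at least 55% of replicates each passing it, limit read from the data, passing the limit was not always enough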
Pf Dd2 growth: inhibitors of Plasmodium falciparum Dd2 growth; P. falciparum Dd2 growth, SYBR Green, 72 h; hits give low values; activity change, % at 10 µM; 94,000 tested, 2.3% active; in the data active = activity change below about -80%
T cruzi growth-2: blocks T. cruzi growth in NIH3T3 host cells. 5,600 tested, 72% active. inhibition, % at 8.35 µM. shares compounds with T cruzi growth-1. AID 651739. T. cruzi beta-gal in NIH3T3, GalScreen luminescence, 90 h;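 active = mean replicate inhibition above about 95% and at least 55% of replicates individually reaching it, limit read from the data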
T cruzi growth-3: inhibitors of T. cruzi proliferation; 5,600 tested, 21% active; shares compounds with T cruzi growth-1; inhibition, % at 2.09 µM; T. cruzi beta-gal in NIH3T3, GalScreen luminescence, 90 h;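 active = mean inhibition above about 95%, with at least 55% of replicates also reaching it, limit read from the data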;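 also: plate controls were neutral control median for no effect and positive control median for full effect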
3T3 cytotox: NIH/3T3 (mouse) viability loss | shares compounds with T cruzi growth-1 | NIH/3T3 viability, CellTiter-Glo ATP luminescence, 90 h | cytotoxicity (signal decrease), % at 8.35 µM | 5,600 tested, 14% active | AID 651742;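 active = mean signal decrease across replicates above about 35% based on untreated-well scatter, with enough replicates individually passing, limit read from the data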;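 also: 0% = median of neutral control wells and 100% = median of positive control wells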
NIH3T3 tox 2: cytotoxicity in mouse NIH/3T3 fibroblasts; AID 651744; shares compounds with T cruzi growth-1; NIH/3T3 viability, CellTiter-Glo ATP luminescence, 90 h; 5,600 tested, 56% active; inhibition, % at 24.9 µM;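 active = mean loss of cell viability signal at or above a set limit, and enough replicates individually reaching it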;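 also: 0% = median of neutral control wells and 100% = median of positive control wells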
* = called active by the depositor; ? = inconclusive; / = no result given; + = active, no number. The list is not random: actives were taken first. Their share in the collection is about 6.7%.

SMILES	C diff growth	T cruzi growth-1	Pf Dd2 growth	T cruzi growth-2	T cruzi growth-3	3T3 cytotox	NIH3T3 tox 2
Cc1noc(C)c1NC(=O)Nc1ccc2c(c1)C(=O)N([C@H](C)CO)C[C@@H](C)[C@H](CN(C)S(=O)(=O)c1cccs1)O2	/	6	2	/	/	/	/
O=C(c1cccc(F)c1)N1CCCCN2[C@H](CO)[C@@H](c3ccc(-c4ccccc4)cc3)[C@H]2C1	8	70	8	/	/	/	/
COc1ccc(-c2ccc3c(c2)[C@H]2[C@H](CCN2C(=O)C2CC2)[C@@H](CO)N3C)cc1	14	82	-7	/	/	/	/
COc1cccc(NC(=O)N2[C@@H](CO)[C@H](c3ccccc3)[C@@H]2CNC(C)C)c1	-2	102*	-69	101*	42	-18	-13
COc1ccc(S(=O)(=O)Nc2ccc3c(c2)C(=O)N([C@@H](C)CO)C[C@H](C)[C@@H](CN(C)S(=O)(=O)c2ccc(C)cc2)O3)cc1	4	18	-33	/	/	/	/
Cc1ccc(S(=O)(=O)NCC[C@H]2CC[C@H](NC(=O)c3cccc(F)c3)[C@H](CO)O2)cc1	/	26	20	/	/	/	/
COc1ccc2c3c(n(C)c2c1)[C@H](CO)N(Cc1ccccc1OC)CC31CN(CC2CC2)C1	11	/	-49	/	/	/	/
COc1ccccc1C#Cc1ccc2c(c1)O[C@@H](CN(C)Cc1ccncc1)[C@@H](C)CN([C@@H](C)CO)S2(=O)=O	-1	123*	?	101*	101*	10	40*
C[C@@H]1CN([C@H](C)CO)C(=O)c2cc(NC(=O)Nc3ccc(C(F)(F)F)cc3)ccc2O[C@@H](C)CCCCO[C@H]1CN(C)C(=O)Nc1ccc(C(F)(F)F)cc1	7	90	-67	/	/	/	/
COc1ccc(S(=O)(=O)Nc2ccc3c(c2)C(=O)N([C@@H](C)CO)C[C@H](C)[C@@H](CN(C)S(=O)(=O)c2ccccc2)OCCCC[C@H](C)O3)cc1	-1	/	-72	/	/	/	/
CCC(=O)N1CC2(C1)CN(C(=O)CN1CCOCC1)[C@@H](CO)c1[nH]c3cc(OC)ccc3c12	/	/	19	/	/	/	/
CC(=O)N1[C@@H]2c3ccc(C4=CCCCC4)c(=O)n3C[C@H]1[C@H](CO)[C@H]2C(=O)N[C@@H](C)c1ccccc1	0	+	/	-46	-59	3	2
CN1[C@H](C(=O)N2CCCCC2)[C@@H](CO)[C@@H]2Cn3c(ccc(/C=C/c4ccccc4)c3=O)[C@@H]21	8	17	0	/	/	/	/
Cc1noc(C)c1S(=O)(=O)N(C)C[C@@H]1OCCCC[C@H](C)Oc2ccc(NC(=O)Nc3cccc4ccccc34)cc2C(=O)N([C@H](C)CO)C[C@H]1C	-3	83	-79	/	/	/	/
C[C@@H]1CCCCO[C@@H](CN(C)C(=O)Cc2ccccc2)[C@H](C)CN([C@H](C)CO)C(=O)c2cc(NS(=O)(=O)c3ccc(Cl)cc3)ccc2O1	8	93	-26	/	/	/	/
O=C(C[C@H]1C[C@H]2c3cc(NC(=O)C4CCOCC4)ccc3O[C@H]2[C@H](CO)O1)NC1CCCC1	/	0	1	/	/	/	/
O=S(=O)(Cc1ccccc1)N1CCCCN2[C@H](CO)[C@@H](c3ccc(-c4ccccc4)cc3)[C@H]2C1	-2	112*	-26	101*	33	20	106*
C[C@H](CO)N1C[C@H](C)[C@@H](CN(C)C)Oc2ncc(C3=CCCC3)cc2C1=O	2	-21	26	/	/	/	/
C[C@H]1CN([C@@H](C)CO)C(=O)c2cccc(NC(=O)Nc3ccc4c(c3)OCO4)c2O[C@@H]1CN(C)Cc1ccc(C(=O)O)cc1	-2	18	0	/	/	/	/
OC[C@@H]1[C@H](c2ccc(/C=C/c3ccccc3)cc2)[C@@H]2CN(Cc3ccncc3)CCCCN12	-3	121*	-46	107*	?	?	104*
O=C(C[C@@H]1CC[C@@H]2[C@H](COC[C@@H](O)CN2S(=O)(=O)c2ccccc2)O1)Nc1ccc(-c2ccccc2)cc1	/	104*	-32	117*	72	17	20
OC[C@@H]1[C@H](c2ccc(-c3ccc(F)cc3)cc2)[C@@H]2CN(Cc3ccncc3)CCCCN12	3	98*	-21	106*	45	37*	103*
CC(C)NC(=O)Nc1ccc2c(c1)C(=O)N([C@@H](C)CO)C[C@H](C)[C@H](CN(C)Cc1ccccc1)O2	-5	-15	42	/	/	/	/
